Source: PubChem BioAssay AID651561 (Sanford-Burnham Center for Chemical Genomics, 2012)
The list shows a part of the results. Unmarked numbers belong to inactive results. Calls of active or inactive are those of the source. Rule as the data show it: active = IC50 below about 20 µM; inactive = the rest.

Assay: blockers of mitochondrial swelling via MPTP – biochemical, absorbance, uHTS hits, dose response (AID 651561)
Conditions: isolated mitochondria swelling
Work on `COc1ccc(C2NCc3ccc4c(c3-n3cccc32)OCO4)cc1OC` (stereo not drawn) yielded an IC50 of 26.9 µM.
Work on `O=Cc1cn(Cc2ccc(F)cc2Cl)c2ccccc12` yielded an IC50 of 32.3 µM.
In the case of `CC(Cc1ccccc1)NCCC(c1ccccc1)c1ccccc1` (stereo not drawn), the IC50 was 4.21 µM (active).
